# According to PubChem BioAssay (EPA / NIEHS):
# The source made the active and inactive calls. Rule for the calls: active = hit-call score of the fitted dose curve at least 0.9, where 1 is the maximum; inactive = score below 0.9.
# Read-out: Interleukin-8 (IL8), CXCL8 (gene 3576)
# Test: BSK_LPS_IL8: BioMAP Diversity Plus: LPS Assay for Interleukin-8 (IL8) Biomarker Activity (AID 2283078)
# Details: primary human HUVEC with PBMC; actives raise or lower the signal
# Method in brief: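 HUVEC + PBMC co-culture, LPS-activated; test chemicals dosed, IL-8 read by ELISA at 24 h. Bidirectional curve fit vs DMSO baseline (gain or loss of signal).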
Structure (SMILES),outcome,AC50
CC1(C)C(=O)N(Cl)C(=O)N1Cl,inactive,–
CCCCN1C(=O)[C@@H]([C@H](O)C2CCCCC2)NC(=O)C12CCN(Cc1ccc(Oc3ccc(C(=O)O)cc3)cc1)CC2,inactive,–
Nc1ccn([C@@H]2O[C@H](CO)[C@@H](O)[C@@H]2O)c(=O)n1,inactive,–
c1ccc2cc3ccccc3cc2c1,inactive,–
Cc1nccn1-c1ccc(Sc2cccc(C3(C(N)=O)CCOCC3)c2)cc1,inactive,–
CCn1nc(C)c2c1C(=O)NCC(c1ccc(O)cc1)=N2,inactive,–
CCCCCCCCN(C)C,inactive,–
CCCCCCOC(=O)CC(CC(=O)OCCCCCC)(OC(=O)CCC)C(=O)OCCCCCC,inactive,–
O=S(=O)(O)c1ccc(N=Nc2c(O)ccc3cc(S(=O)(=O)O)ccc23)cc1,inactive,–
COc1cc(C(C)C)c2c(c1)S(=O)(=O)N(COc1cc(=O)n3cccc(OCCN4CCCCC4)c3n1)C2=O,inactive,–
CCc1cccc(CC)c1N,inactive,–
NC(=O)NN=Cc1ccc([N+](=O)[O-])o1,inactive,–
OCCOCCOCCO,inactive,–
Cc1ccc(S(=O)(=O)NC(=O)NN2CCCCCC2)cc1,inactive,–
OC(CCl)CCl,inactive,–
Cn1cc[nH]c1=S,inactive,–
CNC(C)=O,inactive,–
O=C(O)c1ccc2c(c1)nc(C(=O)NC1CCN(C3CC3)CC1)n2Cc1cc(-c2ccc(Cl)s2)on1,inactive,–
CCCOc1ccc(S(=O)(=O)N2CCN(CC)CC2)cc1-c1nc2c(CC)n(Cc3ccccn3)nc2c(=O)[nH]1,inactive,–
c1ccc(C(O[C@@H]2CCCN(CCc3ccc4c(c3)OCO4)C2)c2ccccc2)cc1,–,20 µM (active)
OCC(CO)(CO)CO,inactive,–
Cc1cccc(O)c1C,inactive,–
c1ccc2c(c1)-c1cccc3c1c-2cc1ccccc13,inactive,–
OCc1ccccc1,inactive,–
S=P(N1CC1)(N1CC1)N1CC1,inactive,–
COS(C)(=O)=O,inactive,–
OC[C@H]1O[C@@H]2O[C@H]3[C@H](O)[C@@H](O)[C@@H](O[C@H]4[C@H](O)[C@@H](O)[C@@H](O[C@H]5[C@H](O)[C@@H](O)[C@@H](O[C@H]6[C@H](O)[C@@H](O)[C@@H](O[C@H]7[C@H](O)[C@@H](O)[C@@H](O[C@H]1[C@H](O)[C@H]2O)O[C@@H]7CO)O[C@@H]6CO)O[C@@H]5CO)O[C@@H]4CO)O[C@@H]3CO,inactive,–

# Read-out: not listed separately
# Test: BSK_LPS_SRB: Viability Assessment in the BioMAP Diversity Plus: LPS Assay (AID 2283079);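 note: total protein by sulforhodamine B absorbance as a cytotoxicity measure; measured one day after compound addition; fitted in both directions against DMSO so loss or gain of signal counts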
# Details: primary human HUVEC with PBMC
# Method in brief: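 HUVEC + PBMC co-culture, LPS-stimulated; compound 24 h. 10% TCA fix, 0.1% SRB stain, A560. Bidirectional fit vs DMSO.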
Structure (SMILES),outcome,AC50
CC1(C)C(=O)N(Cl)C(=O)N1Cl,inactive,–
CCCCN1C(=O)[C@@H]([C@H](O)C2CCCCC2)NC(=O)C12CCN(Cc1ccc(Oc3ccc(C(=O)O)cc3)cc1)CC2,inactive,–
Nc1ccn([C@@H]2O[C@H](CO)[C@@H](O)[C@@H]2O)c(=O)n1,inactive,–
c1ccc2cc3ccccc3cc2c1,inactive,–
Cc1nccn1-c1ccc(Sc2cccc(C3(C(N)=O)CCOCC3)c2)cc1,inactive,–
CCn1nc(C)c2c1C(=O)NCC(c1ccc(O)cc1)=N2,inactive,–
CCCCCCCCN(C)C,inactive,–
CCCCCCOC(=O)CC(CC(=O)OCCCCCC)(OC(=O)CCC)C(=O)OCCCCCC,inactive,–
O=S(=O)(O)c1ccc(N=Nc2c(O)ccc3cc(S(=O)(=O)O)ccc23)cc1,inactive,–
COc1cc(C(C)C)c2c(c1)S(=O)(=O)N(COc1cc(=O)n3cccc(OCCN4CCCCC4)c3n1)C2=O,inactive,–
CCc1cccc(CC)c1N,inactive,–
NC(=O)NN=Cc1ccc([N+](=O)[O-])o1,inactive,–
OCCOCCOCCO,inactive,–
Cc1ccc(S(=O)(=O)NC(=O)NN2CCCCCC2)cc1,inactive,–
OC(CCl)CCl,inactive,–
Cn1cc[nH]c1=S,inactive,–
CNC(C)=O,inactive,–
O=C(O)c1ccc2c(c1)nc(C(=O)NC1CCN(C3CC3)CC1)n2Cc1cc(-c2ccc(Cl)s2)on1,inactive,–
CCCOc1ccc(S(=O)(=O)N2CCN(CC)CC2)cc1-c1nc2c(CC)n(Cc3ccccn3)nc2c(=O)[nH]1,inactive,–
c1ccc(C(O[C@@H]2CCCN(CCc3ccc4c(c3)OCO4)C2)c2ccccc2)cc1,–,26.3 µM (active)
OCC(CO)(CO)CO,inactive,–
Cc1cccc(O)c1C,inactive,–
c1ccc2c(c1)-c1cccc3c1c-2cc1ccccc13,inactive,–
OCc1ccccc1,inactive,–
S=P(N1CC1)(N1CC1)N1CC1,inactive,–
COS(C)(=O)=O,inactive,–
OC[C@H]1O[C@@H]2O[C@H]3[C@H](O)[C@@H](O)[C@@H](O[C@H]4[C@H](O)[C@@H](O)[C@@H](O[C@H]5[C@H](O)[C@@H](O)[C@@H](O[C@H]6[C@H](O)[C@@H](O)[C@@H](O[C@H]7[C@H](O)[C@@H](O)[C@@H](O[C@H]1[C@H](O)[C@H]2O)O[C@@H]7CO)O[C@@H]6CO)O[C@@H]5CO)O[C@@H]4CO)O[C@@H]3CO,inactive,–

# Read-out: Interleukin-1 alpha (IL1a), IL1A (gene 3552)
# Test: BSK_LPS_IL1a: BioMAP Diversity Plus: LPS Assay for Interleukin-1 alpha (IL1a) Biomarker Activity (AID 2283080)
# Details: primary human HUVEC with PBMC; actives raise or lower the signal
# Method in brief: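 HUVEC/PBMC co-culture, LPS system; 24 h after dosing; IL-1a by ELISA; gain or loss of signal fitted bidirectionally vs DMSO baseline.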
Structure (SMILES),outcome,AC50
CC1(C)C(=O)N(Cl)C(=O)N1Cl,inactive,–
CCCCN1C(=O)[C@@H]([C@H](O)C2CCCCC2)NC(=O)C12CCN(Cc1ccc(Oc3ccc(C(=O)O)cc3)cc1)CC2,inactive,–
Nc1ccn([C@@H]2O[C@H](CO)[C@@H](O)[C@@H]2O)c(=O)n1,inactive,–
c1ccc2cc3ccccc3cc2c1,inactive,–
Cc1nccn1-c1ccc(Sc2cccc(C3(C(N)=O)CCOCC3)c2)cc1,inactive,–
CCn1nc(C)c2c1C(=O)NCC(c1ccc(O)cc1)=N2,inactive,–
CCCCCCCCN(C)C,inactive,–
CCCCCCOC(=O)CC(CC(=O)OCCCCCC)(OC(=O)CCC)C(=O)OCCCCCC,inactive,–
O=S(=O)(O)c1ccc(N=Nc2c(O)ccc3cc(S(=O)(=O)O)ccc23)cc1,inactive,–
COc1cc(C(C)C)c2c(c1)S(=O)(=O)N(COc1cc(=O)n3cccc(OCCN4CCCCC4)c3n1)C2=O,inactive,–
CCc1cccc(CC)c1N,inactive,–
NC(=O)NN=Cc1ccc([N+](=O)[O-])o1,inactive,–
OCCOCCOCCO,inactive,–
Cc1ccc(S(=O)(=O)NC(=O)NN2CCCCCC2)cc1,inactive,–
OC(CCl)CCl,inactive,–
Cn1cc[nH]c1=S,inactive,–
CNC(C)=O,inactive,–
O=C(O)c1ccc2c(c1)nc(C(=O)NC1CCN(C3CC3)CC1)n2Cc1cc(-c2ccc(Cl)s2)on1,inactive,–
CCCOc1ccc(S(=O)(=O)N2CCN(CC)CC2)cc1-c1nc2c(CC)n(Cc3ccccn3)nc2c(=O)[nH]1,inactive,–
c1ccc(C(O[C@@H]2CCCN(CCc3ccc4c(c3)OCO4)C2)c2ccccc2)cc1,–,12.5 µM (active)
OCC(CO)(CO)CO,inactive,–
Cc1cccc(O)c1C,inactive,–
c1ccc2c(c1)-c1cccc3c1c-2cc1ccccc13,inactive,–
OCc1ccccc1,inactive,–
S=P(N1CC1)(N1CC1)N1CC1,inactive,–
COS(C)(=O)=O,inactive,–
OC[C@H]1O[C@@H]2O[C@H]3[C@H](O)[C@@H](O)[C@@H](O[C@H]4[C@H](O)[C@@H](O)[C@@H](O[C@H]5[C@H](O)[C@@H](O)[C@@H](O[C@H]6[C@H](O)[C@@H](O)[C@@H](O[C@H]7[C@H](O)[C@@H](O)[C@@H](O[C@H]1[C@H](O)[C@H]2O)O[C@@H]7CO)O[C@@H]6CO)O[C@@H]5CO)O[C@@H]4CO)O[C@@H]3CO,inactive,–
